# Measurements published in paper PMC4336329 (PLoS ONE, 2015).
# The campaign covered roughly 310,000 compounds. About 14,000 (4.5%) showed an effect of 50% or more. The effect is printed as a negative number. This is one part of a sample in which strong results are shown more often than they occur.
# Target: human ether-à-go-go-related gene (hERG) potassium channel (human, UniProt Q12809)
# Assay: primary screen, population patch clamp on CHO cells stably expressing hERG; higher = less effect of the substance
# 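Further: peak tail current of the secondary pulse compared with the same well before compound.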
# human ether-à-go-go-related gene (hERG) potassium channel, sequence (Q12809 whole entry, looked up): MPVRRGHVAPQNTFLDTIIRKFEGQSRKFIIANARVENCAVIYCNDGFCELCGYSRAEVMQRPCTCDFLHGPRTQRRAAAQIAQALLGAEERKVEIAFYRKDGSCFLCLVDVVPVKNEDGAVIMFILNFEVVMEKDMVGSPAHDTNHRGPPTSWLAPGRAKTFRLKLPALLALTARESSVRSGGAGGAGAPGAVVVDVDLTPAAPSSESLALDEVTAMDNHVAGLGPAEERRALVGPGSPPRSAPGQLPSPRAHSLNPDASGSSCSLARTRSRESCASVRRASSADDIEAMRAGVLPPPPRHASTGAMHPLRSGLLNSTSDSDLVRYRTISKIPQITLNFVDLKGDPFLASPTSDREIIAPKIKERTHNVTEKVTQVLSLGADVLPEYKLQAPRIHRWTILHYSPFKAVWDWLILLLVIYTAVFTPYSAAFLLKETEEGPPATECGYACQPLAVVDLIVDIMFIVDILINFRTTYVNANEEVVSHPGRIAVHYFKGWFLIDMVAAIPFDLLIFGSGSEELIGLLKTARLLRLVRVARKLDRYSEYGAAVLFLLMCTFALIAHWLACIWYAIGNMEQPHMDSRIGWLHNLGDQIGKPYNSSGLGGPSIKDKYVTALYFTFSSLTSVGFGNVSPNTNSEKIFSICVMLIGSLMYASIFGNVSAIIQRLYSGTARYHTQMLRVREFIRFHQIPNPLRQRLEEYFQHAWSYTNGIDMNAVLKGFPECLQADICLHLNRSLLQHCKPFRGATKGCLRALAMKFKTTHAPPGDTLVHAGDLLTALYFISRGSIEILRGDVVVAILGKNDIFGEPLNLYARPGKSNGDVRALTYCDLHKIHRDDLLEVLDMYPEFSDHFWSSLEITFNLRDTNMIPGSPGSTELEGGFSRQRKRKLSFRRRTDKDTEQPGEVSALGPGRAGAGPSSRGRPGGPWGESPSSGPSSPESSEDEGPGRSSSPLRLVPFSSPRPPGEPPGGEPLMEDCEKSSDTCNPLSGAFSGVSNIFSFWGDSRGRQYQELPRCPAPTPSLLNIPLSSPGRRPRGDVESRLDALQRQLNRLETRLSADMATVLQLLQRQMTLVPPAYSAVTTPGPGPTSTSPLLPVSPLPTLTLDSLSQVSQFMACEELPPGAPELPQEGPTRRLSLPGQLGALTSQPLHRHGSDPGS
row,Structure (SMILES),"hERG current change (%, negative = inhibition) at 10uM [%]"
1,CC1CCCC(NC(=O)c2cccc(N3CCCC3=O)c2)C1C (stereo not drawn),-13.5
2,COc1ccc(N2CCN(C(=O)NC3CC(=O)N(c4ccc(OC)cc4)C3)CC2)cc1 (stereo not drawn),-35.9
3,O=S(=O)(Nc1ccc(OC(F)F)cc1)c1ccc(-c2ccon2)s1,-15.3
4,CCCCC1=CC2=CC(=O)C(C)(OC(=O)CC)C(=O)C2=CN1CCOC (stereo not drawn),-5.6
5,Cc1ccc(O)c(C2=Nc3ccccc3N=C(c3cccc([N+](=O)[O-])c3)C2)c1,20.9
6,CN1CCN(c2ccc(NS(=O)(=O)c3ccc(Cl)cc3)cn2)CC1,-40.2
7,CC(=O)c1cn(CC(=O)Nc2ccccc2F)c2ccccc12,2.54
8,CCCn1c(SCC(=O)NC2CCCCC2)nnc1-c1ccncc1,4.24
9,CN1CCN(c2ccc(S(=O)(=O)N3CCCCC3)cc2NC(=O)c2cccc([N+](=O)[O-])c2)CC1,-65.8
10,O=C(Oc1ccnc2cc(Cl)ccc12)N1CCOCC1,-1.74
11,Cl.N=c1n(CCN2CCCCC2)c2ccccc2n1CC(O)c1ccc(Cl)c(Cl)c1 (stereo not drawn),-105
12,COc1cccc(CC2(CO)CCN(CC3=CC[C@H]4C[C@@H]3C4(C)C)CC2)c1,-44.2
13,Cc1cc(NC(=O)c2ccc(F)cc2)ccc1NC(=O)c1ccco1,2.98
14,CCC(Sc1nc2cc3c(cc2c(=O)n1Cc1ccco1)OCO3)C(=O)NCCOC (stereo not drawn),-63.6
15,Cc1cc(OCC(=O)NCCCn2ccnc2)c2c(C)cc(=O)oc2c1,-22.5
16,CC(=O)Nc1ccc(S(=O)(=O)N(CC(=O)O)Cc2ccccc2)cc1,-12.6
17,Cl.OCCNc1nc(Nc2ccc(Br)cc2)nc2ccccc12,-36.3
18,CCOC(=O)C1CCN(C(=O)c2cc3c(OC)c(OC)c(OC)cc3[nH]2)CC1,15.5
19,Cc1ccc(C2CC(c3cccs3)=NN2C(=O)CSc2nc(=O)n3cc(C)ccc3n2)cc1 (stereo not drawn),-66.6
20,Cl.N=c1sccn1CC(=O)Nc1ccccc1-c1ccccc1,-2.05
21,CCOC(=O)N1CCN(c2ccc(C(C)=O)cc2F)CC1,5.68

row,Structure (SMILES),"hERG current change (%, negative = inhibition) at 10uM [%]"
1,CCN(CC)S(=O)(=O)c1ccc2oc(Nc3ccc(OC)cc3OC)nc2c1,9.24
2,O=C(Nc1ccccc1)C1CC(=O)n2ncnc2N1 (stereo not drawn),6.48
3,CCCCNC(=O)C1Cc2cc(S(=O)(=O)N3CCCCC3)ccc2N1C(C)=O (stereo not drawn),17.4
4,CCCSc1nnc(-c2cccc(S(=O)(=O)N(C)C)c2)n1-c1cc(OC)ccc1OC,-68.2
5,COCC(=O)NC1CCN(CC(=O)Nc2ccc(OC)cc2[N+](=O)[O-])CC1,-2.46
6,COCCCNCCCOc1ccc(Cl)cc1Br,-39.2
7,CCOc1ccc(N2CC(C(=O)N3CCc4ccccc4C3)CC2=O)cc1 (stereo not drawn),-75
8,CC(C)(C)NCc1cccn1-c1sc2c(c1C#N)CCCC2,-13.4
9,O=C(Nc1ccccc1Sc1ccccc1)c1ccc(F)cc1,-7.65
10,O=C(CCCOc1ccccc1)Nc1nncs1,-5.59
11,COCCNC(=O)/C(=C/c1ccccc1Cl)c1ccccc1,-0.406
12,CN(C)/C=N/c1ncc(C(=O)c2ccccc2)s1,1.48
13,O=C(Nc1nccs1)c1ccc2c(c1)C(=O)N(Cc1cccnc1)C2=O,-4.17
14,COc1cc(NC(=O)c2cc3ccccc3o2)c(OC)cc1Cl,16.3
15,COc1ccc(CNc2nc3ccccc3n2CCN2CCOCC2)cc1,-64.6
16,COc1ccc(F)cc1S(=O)(=O)NCC(c1ccc2c(c1)OCO2)N1CCN(C)CC1 (stereo not drawn),-45.6
17,CC(C)c1ccc(Nc2nnc(SCC(=O)Nc3ncc(S(=O)(=O)c4ccc([N+](=O)[O-])cc4)s3)s2)cc1,13.8
18,CCC1CCC(N2CCN(c3ccc([N+](=O)[O-])cc3)CC2)CC1 (stereo not drawn),-79.8
19,CC(NC(=O)COC(=O)c1cccs1)c1ccccc1 (stereo not drawn),23
20,CCOc1ccc(C(=O)Nc2ccc(N3CCN(C)CC3)cc2)cc1[N+](=O)[O-],-57.3
21,COc1ccc(OC)c(C(O)c2coc3ccc(O)c(CN(C)C)c23)c1 (stereo not drawn),-17

row,Structure (SMILES),"hERG current change (%, negative = inhibition) at 10uM [%]"
1,COc1ccc(C(=O)Nc2ccnn2C2CCN(CC3CC=CCC3)CC2)cc1 (stereo not drawn),-37.4
2,Cc1ccn2c(-c3n[nH]c(=S)n3C)c(C)nc2c1,19.6
3,Cc1cc(N/N=C/c2ccccc2O)c2ccccc2n1,-72.5
4,O=C(CC1SC(=Nc2ccccc2F)N(CCN2CCOCC2)C1=O)Nc1ccc(F)cc1F (stereo not drawn),-13.1
5,O=C(C1CCC1)N1CCN(c2ccccc2)CC1,13.6
6,C=C(C)Cn1c(C2CC(=O)N(c3ccccc3F)C2)nc2ccccc21 (stereo not drawn),-27
7,Cc1ccc2c(c1)cc(CN(CCc1ccccc1)C(=O)N1CCOCC1)c1nnnn12,-61.3
8,CN(C)CCCN=Cc1c(O)n(CCc2ccccc2)c(=O)[nH]c1=O,-0.99
9,CCN1CCC(NC(=O)Nc2cc(Cl)ccc2OC)CC1,-2.83
10,COc1ccc(CCNC(=O)COc2ccc([N+](=O)[O-])cc2)cc1,-31.1
11,CC(C)CN=Cc1c(O)c([N+](=O)[O-])cc2oc3c(c12)CCCC3,0.113
12,Cc1c(Cc2ccccc2)c(=O)oc2cc(OCC(=O)NCC(O)c3ccccc3)ccc12 (stereo not drawn),28.7
13,Cn1c(SCC(=O)NCc2ccco2)nc2ccccc2c1=O,-23.6
14,Cn1c(=O)[nH]c2ccc([N+](=O)[O-])nc21,9.62
15,CCOCC(=O)Nc1ccc([N+](=O)[O-])cc1C,5.75
16,CCCCOc1ccc(CSC(=N)N)cc1Cl.Cl,-21.9
17,CC(CN1CCCCC1)OC(=O)C(C)(c1ccccc1)c1ccccc1.Cl (stereo not drawn),-52.3
18,CCOC(=O)N1CCC(N2C(=O)c3ccccc3C2Nc2ccccc2C)CC1 (stereo not drawn),-46.5
19,COc1ccccc1C(=O)Nc1ccnn1C1CCN(CC2CC=CCC2)CC1 (stereo not drawn),-82.3
20,CCn1cc(CN(C)C(=O)/C=C/c2ccc([N+](=O)[O-])cc2)c(C)n1,-59.4
21,CCOC(=O)Cc1cc(=O)n(-c2nc3ccccc3s2)[nH]1,5.12

row,Structure (SMILES),"hERG current change (%, negative = inhibition) at 10uM [%]"
1,Cc1cccc(NC(=S)N2CCN(C(=O)c3ccco3)CC2)c1,-9.36
2,CCOC(=O)C1C(C)N=C2SCC(=O)N2C1c1cccc(Br)c1 (stereo not drawn),-12.6
3,COc1cc(CC(=O)OCC(=O)Nc2ccc3c(c2)OCCO3)cc(OC)c1OC,26
4,COc1ccccc1NS(=O)(=O)c1cccc(C(=O)NCC(c2ccccc2OC)N2CCCC2)c1 (stereo not drawn),-12.9
5,C=CCOC(=O)C1=C[C@@H](c2ccc(Br)cc2)[C@H](CCCO)[C@@H](OCC)O1,-22.6
6,CCCNC(=O)C(Cc1cccc(OC)c1)NC(=O)c1ccc(C#N)cc1 (stereo not drawn),-7.8
7,Cc1cc2nc(-c3ccc(SCC(=O)Nc4ccc(S(=O)(=O)N5CCCC5)cc4)nc3)[nH]c2cc1C,8.52
8,CC1=NS(=O)(=O)c2cc(Cl)ccc2N1,-2.63
9,Cc1ccc(C(=O)N2CCN(c3cc(=O)[nH]nc3-c3ccccc3)CC2)cc1,-41.7
10,CCC(CC)C(=O)Nc1cc(C(=O)NCCc2ccccc2)ccc1Cl,-8.24
11,O=C(O)C(=O)O.O=[N+]([O-])c1ccc(S(=O)(=O)N(CCCN2CCOCC2)Cc2cccs2)cc1,-70.6
12,CC(=O)N1CCN(C(=O)c2cc(C)nc3ccccc23)CC1,31.1
13,O=C(O)C(=O)O.c1ccc(-c2ccccc2OCCOCCN2CCCCC2)cc1,-44.7
14,Cc1cc(C)c(C)c(OCCOCCN2CCN(C)CC2)c1,-1.93
15,CCc1cc2ccccc2nc1Cl,6.29
16,COC(CN(C)C(=O)c1cn(C)c2ccc(S(=O)(=O)N(C)C3CCCCC3)cc2c1=O)OC,10.3
17,COc1ccc(N2C(=O)C(CN3CCCCC3)C2c2ccccc2)cc1 (stereo not drawn),-12
18,CCOc1ccc(NC(=O)c2ccc(N3CC4CC(C3)c3cccc(=O)n3C4)c(N)c2)cc1 (stereo not drawn),-21.7
19,COc1ccc2cc(C(C)=O)c(=O)oc2c1,-11.4
20,CCN(CC)c1ccc(NC(=O)CSc2nnc3nc(C)cc(C)n23)cc1,-0.579
21,N#Cc1cccc(C(=O)Nc2cccc(S(=O)(=O)N3CCCC3)c2)c1,2.83
